The results in this text go back to PubChem BioAssay.

Each structure is given as a SMILES string. Values without a mark were called inactive. Calls of active or inactive are those of the source. No stated cut-off is given here; in the data, active means inhibition above about 36%; inactive means the rest.

The experiment relates to transactivating tegument protein VP16 (Human herpesvirus 1). The experiment in a line: compounds suppressing VP16-driven luciferase signal – cell-based, luminescence, single concentration, counter-screen for SRC2 inhibitor project (AID 652007). The settings on record: cell-based VP16 transactivation luciferase reporter, at 8.9 µM, stronger effect = higher value. (The purpose of a counterscreen is to sort out artefacts and off-target activity.)
Turning to `Cc1cc(C)c(C#N)c(Sc2nc(C)c([N+](=O)[O-])c(C)c2C#N)n1`, the inhibition (commonly the drop in the measured response relative to a control, in per cent) was 12.9%.
The value for `O=C1C=CC2(C=C1)O[C@H](Cc1ccccc1)[C@@H](Cc1ccccc1)O2` was 94.4% (active); that for `O=C(CCCc1ccccc1)c1ccc2c(c1)OCCO2` was 54.7% (active); that for `O=C(Nc1ccc(Cl)cc1)/C(=C/c1cccc(O)c1)c1nc2ccccc2s1` was 48.6% (active).
With `C=CC(=O)N1C/C(=C/c2ccccc2)C(=O)/C(=C\c2ccccc2)C1` the figure was 88.6% (active); with `CC1CCC/C=C/C(=O)c2c(O)cc(O)cc2CC(=O)O1` (stereo not given), 19.4%; with `CCOc1ccc(-c2cc(CCCC(=O)Nc3cccc(OC)c3)no2)cc1`, 36.8% (active).
The value for `C#CCN(C[C@@H]1[C@@H](OC(=O)Nc2cccs2)[C@@H](OC(=O)Nc2cccs2)Cn2c(=O)ccc(=O)n21)S(=O)(=O)c1ccc(C)cc1` was 26.4%.
`Cc1cc(C)n2c(Nc3ccc4c(c3)OCCO4)c(-c3cc4ccccc4o3)nc2n1`: the inhibition is -60.9%.
As to `O=C(CCl)Nc1cc2[nH]c(=O)[nH]c2cc1Br`, the inhibition is 76.5% (active).
With `COc1cccc(C2=CC(=O)CC(C)(C)C2)n1` the figure was -6.05%; with `COc1ccc(OC)c(N(CCN2C(=O)c3ccccc3C2=O)C(=O)CCl)c1`, 30.9%; with `O=C1/C(=C\c2ccccc2)CN(C(=O)CCN2CCCCC2)C/C1=C/c1ccccc1`, 85.7% (active).
The value for `N#CC(=C1C=CC(=NO)C(Cl)=C1)c1ccccc1` was -5.64%; that for `CCC(C(=O)NCc1ccccc1)n1c(CSCCOc2ccccc2)nc2ccccc21` (stereo not given) was 19.5%.
